This is a sample that favours compounds with a hit; in the whole collection about 2.2% have one here.
V-ATPase pH = alters yeast V-ATPase proton transport; response, % at 10 µM; S. cerevisiae, pHLuorin cytosolic pH fluorescence; AID 504577; 0.37% of 350,000 active; in the data active = response mostly above about 7.3%, no sharp cut-off; inactive = mostly below about 5.4%; also: actives read high
VLA-4 inh = inhibition in a human VLA-4 binding assay | P13612 | VLA-4 expressing cells, ligand binding flow cytometry | inhibition, % (about 7 µM as worked out from the volumes in the protocol) | 0.2% of 330,000 active; in the data active = inhibition above about 50%
m5-HT2A agonist = mouse HTR2A agonism via beta-arrestin recruitment | P35363 | CHO-K1 mHTR2A beta-arrestin complementation, luminescence; percent of 30 µM serotonin response | activation, % at 7.6 µM | 0.66% of 360,000 active | AID 624169;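 active = activation above a run cutoff, the mean activation of all tested compounds plus 3 SD, cut at about 14% in these data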;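 also: 0% = plate median of compound wells and 100% = 30 µM serotonin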
Target sequence (P35363 whole entry, looked up): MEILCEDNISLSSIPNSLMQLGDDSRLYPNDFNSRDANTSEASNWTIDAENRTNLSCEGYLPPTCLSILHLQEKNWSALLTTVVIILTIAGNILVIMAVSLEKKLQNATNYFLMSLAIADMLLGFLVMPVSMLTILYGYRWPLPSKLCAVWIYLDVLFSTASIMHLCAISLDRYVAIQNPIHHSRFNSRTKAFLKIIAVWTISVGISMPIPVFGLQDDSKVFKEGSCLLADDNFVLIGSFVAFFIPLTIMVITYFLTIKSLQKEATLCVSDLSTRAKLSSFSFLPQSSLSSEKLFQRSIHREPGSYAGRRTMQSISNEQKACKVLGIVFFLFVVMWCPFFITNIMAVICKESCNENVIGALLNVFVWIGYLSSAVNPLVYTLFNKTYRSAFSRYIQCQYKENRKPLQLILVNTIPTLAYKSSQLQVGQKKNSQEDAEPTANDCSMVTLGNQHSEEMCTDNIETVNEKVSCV
JMJD2C inh = human JMJD2C demethylase inhibition | 0.069% of 330,000 active | inhibition, % at 2.35 µM | GST-JMJD2C(1-420) H3K9me3 demethylation, DELFIA europium;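 active = more than half of a compound's replicate wells show inhibition beyond 50%, single wells judged on their own value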;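 also: signal counts dimethyl H3K9 product captured on neutravidin plate; 0% = median of DMSO wells and 100% = 0.3 times that DMSO median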
MEX-5 binding = C. elegans MEX-5 TCR-2 RNA binding activity; MEX-5/FITC-TCR2 RNA binding, fluorescence polarization; active compounds read low; Q9XUB2; AID 1832; 0.38% of 300,000 active; activity score (negative = inhibition of binding), % at 10 µM;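 active = inhibition past about -25% in most replicates, and total fluorescence under double the plate's negative control median, limit read from the data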;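 also: 0% = DMSO and -100% = 5 µM competing unlabeled TCR2 RNA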
Granule exo inh = blocks lytic granule exocytosis; TALL-104 LAMP-1 surface exposure, flow cytometry; cells stimulated with thapsigargin and PMA; inhibition, % at 10 µM; 0.66% of 360,000 active;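 active = inhibition above about 55%, limit read from the data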
OPRM1 ag = activates human mu opioid receptor in HTR2A counterscreen. shares compounds with m5-HT2A agonist. U2OS OPRM1 beta-arrestin PathHunter, luminescence; DMSO 0%, DAMGO 9.3 µM 100%. activation, % at 9.3 µM. 5.3% of 2,300 active. AID 624380;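 active = mean activation above the mean of DMSO-only wells plus 3 SD, cut at about 0.5% in these data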
m5-HT2A ag conf = confirmation of mouse HTR2A serotonin receptor agonists | AID 624381 | CHO-K1 PathHunter beta-arrestin recruitment, luminescence; DMSO 0%, 30 µM serotonin 100% | activation, % at 7.6 µM | shares compounds with m5-HT2A agonist | 19% of 2,300 active;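 active = mean activation across triplicates above the hit threshold derived in the original primary screen, cut at about 15% in these data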
* = called active by the depositor; ? = inconclusive; . = no result shown.

SMILES	V-ATPase pH	VLA-4 inh	m5-HT2A agonist	JMJD2C inh	MEX-5 binding	Granule exo inh	OPRM1 ag	m5-HT2A ag conf
CC(C)(C)OC(=O)NNC(=S)NC1CCCCC1	4	29	16*	-10	2	0	-1	3
O=C(O)c1ccc([N+](=O)[O-])c2c1C(=O)c1ccccc1C2=O	1	6	0	-39	.	4	.	.
N#CCCn1cc(C(=O)Nc2cccc(C(=O)O)c2)c(-c2ccc(Cl)cc2)n1	9	5	4	-7	0	-6	.	.
CCOCCn1c(=O)c2c(nc3n2CC(C)CN3CCc2ccccc2)n(C)c1=O (stereo not given)	-5	4	15*	-20	0	-5	0	-1
Cc1ccc(-c2ccc(CN3C(C)C(=O)N(Cc4cn(Cc5ccco5)nn4)CCS3(=O)=O)cc2)cc1 (stereo not given)	-1	.	18*	.	.	8	-1	-4
Nc1ncnc(Nc2ccc(F)cc2)n1	-2	13	-2	2	4	-2	.	.
NCCc1nc(-c2ccccc2)cs1	1	1	35*	0	-1	1	-1	14
CN(C)S(=O)(=O)c1cccc(NC(=O)c2cccc(S(=O)(=O)N3CCc4ccccc43)c2)c1	1	7	-11	.	.	3	.	.
C=CCN1CCc2c(cc(O)c(O)c2Cl)C(c2ccccc2)C1 (stereo not given)	0	36	60*	-3	-1	3	0	148*
Nc1nc(N2CCN(Cc3ccccc3)CC2)n[nH]1	6	-3	39*	2	-1	-3	0	110*
Cc1ccccc1CN1C(=O)C(C)Sc2ccc(-c3ccco3)cc21 (stereo not given)	.	.	2	.	.	-32	.	.
C#CCN(C[C@H]1[C@H](OC(=O)NCCCCCC)[C@H](OC(=O)NCCCCCC)C[C@H]2C(=O)N(c3ccccc3)C(=O)[C@@H]12)S(=O)(=O)c1ccc(C)cc1	1	.	15*	.	.	-3	0	-6
Cc1cc(-c2cccs2)c2c(n1)sc1c(=O)[nH]c(=O)[nH]c12	3	-2	17*	-1	-5	0	-1	-3
O=C(CSc1nc2ccccc2s1)N/N=C/c1cc([N+](=O)[O-])ccc1O	6	-2	-18	-4	-2	3	.	.
CCN(CC)CCCn1c(C)cc2c(c1=O)C(c1cc(OC)c(OC)cc1OC)C(C#N)=C(N)O2 (stereo not given)	5	5	-1	19	1	-2	.	.
O=C1NC[C@@H](Cc2cccc3ccccc23)N(CC2(c3ccccc3)CC2)C1=O	-4	22	16*	3	2	-1	-1	-2
Cc1onc(-c2c(Cl)cccc2Cl)c1C(=O)N1CCOCC1	-6	-9	17*	1	2	-21	0	0
O=C1NC[C@@H](CCCCN2CCN(Cc3ccccc3)C(=O)C2=O)N(CC2CCCCC2)C1=O	.	.	7	.	.	-5	.	.
CCCN1C(=O)S/C(=C/c2ccc(N3CCOCC3)o2)C1=O	-4	2	-1	-25	?	34	.	.
O=C(COc1cc(Cl)c(Cl)cc1Cl)N1CCN(c2ccccn2)CC1	-1	12	-6	-19	0	7	.	.
CN(C(=O)Cn1nc(C(=O)O)c2ccccc2c1=O)C1(C#N)CCCCC1	-3	0	19*	-5	.	-2	0	9
CCc1ccc(S(=O)(=O)/N=C2\C=CC(=O)c3ccccc32)cc1	.	-7	.	12	0	.	.	.
